# Screening results from PubChem.
# PglD DTNB: C. jejuni PglD acetyltransferase inhibitors, primary screen, biochemical, DTNB colorimetric, single point; UDP-N-acetylbacillosamine N-acetyltransferase PglD (Campylobacter jejuni); purified PglD enzyme, DTNB colorimetric CoA detection; inhibition, % at 12.5 µM; 0.098% of 360,000 active; AID 602405, 2012; in the data active means inhibition above about 16%, passing the limit was not always enough
# ALR H2O2 inh: inhibitors of human ALR sulfhydryl oxidase, primary screen, biochemical, H2O2 detection, HRP-luminol luminescence, single point | inhibition, % (test concentration not listed) | FAD-linked sulfhydryl oxidase ALR (Homo sapiens), P55789 | AID 485317, 2010 | purified ALR, DTT oxidation | 3.8% of 290,000 active;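 active means mean replicate inhibition above about 79%, with every replicate also reaching it, limit read from the data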
# Target sequence (P55789 whole entry, looked up): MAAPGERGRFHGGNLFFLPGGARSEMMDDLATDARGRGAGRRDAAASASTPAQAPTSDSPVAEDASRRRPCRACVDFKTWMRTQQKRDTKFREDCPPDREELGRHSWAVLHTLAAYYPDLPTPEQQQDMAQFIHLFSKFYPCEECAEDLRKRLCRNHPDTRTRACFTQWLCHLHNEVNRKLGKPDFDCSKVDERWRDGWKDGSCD
# Env fusion inh: inhibitors of HIV-1 Env-driven cell-cell fusion, primary screen, HeLa-JRFL effector, CEM21 target cells, luciferase. inhibition, % at 12.3 µM. AID 651610, 2012. 1.1% of 360,000 active;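 active means mean replicate inhibition score of at least 50 and every replicate individually at or above 50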;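 further: 0% = plate neutral controls and 100% = maraviroc near 300 nM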
# CFTR F508del cor: F508del CFTR correction, initial screen, CFBE line, single point; CFBE cells, YFP halide quenching; stimulated with forskolin plus potentiator P3; % fluorescence drop versus neutral controls; AID 720511, 2013; 0.36% of 350,000 active; activity (quench increase), % at 7.58 µM;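 active means mean added fluorescence quench of at least 8% versus neutral control, with both replicates also reaching 8%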;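 further: cells transiently co-express mutant CFTR-F508del with the halide-sensitive YFP; corrector assay measuring rescue of mutant channel to the surface after 24 h compound exposure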
# NSD2 inh: NSD2 histone methyltransferase inhibitors, primary screen, biochemical, AlphaScreen, single concentration, set 2 | NSD2 peptide methylation, 120 min | inhibition, % at 12.5 µM | Histone-lysine N-methyltransferase NSD2 (Homo sapiens), O96028 | 0.54% of 310,000 active; in the data active means inhibition above about 50%
# Casp6 inh: human caspase-6 inhibitors, primary screen, biochemical, VEID-R110 fluorescence, single point, set 2 | P55212 | purified caspase-6, Z-VEID-R110 cleavage fluorescence | inhibition, % at 12.5 µM | 0.53% of 350,000 active | AID 686996, 2013;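 active means mean inhibition across replicates at least about 35%, with every replicate also reaching that limit, limit read from the data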;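 further: 0% = median of neutral control wells and 100% = no fluorescence left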
# The depositor's hits bear a star; x = no result shown; [ ] = remark or other dose. A selection: hits, their analogues and other compounds. The true share with any hit is near 4.1%.
SMILES,PglD DTNB,ALR H2O2 inh,Env fusion inh,CFTR F508del cor,NSD2 inh,Casp6 inh
CC(=O)N(C)C[C@@H]1Oc2ncc(C3=CCCC3)cc2C(=O)N([C@@H](C)CO)C[C@@H]1C,-3,x,-4[16.7 µM],-2,x,-4
Cc1ccc(O)c(CNc2nc3ccccc3n2C(C)C)c1,10,98*,-7,1,-4,1
COc1ccc(C(=O)Oc2ccc(/C=N/O)cc2)cc1,1,91*,-28,x,0,3
C[C@H]1CN([C@@H](C)CO)S(=O)(=O)c2ccc(C3=CCCC3)cc2O[C@@H]1CN(C)C(=O)c1ccncc1,0,x,1[16.7 µM],1,x,-1
Cc1ccccc1S(=O)(=O)N(C)C[C@H]1OCc2cn(nn2)CCCC(=O)N([C@@H](C)CO)C[C@H]1C,x,x,9[16.7 µM],-1,x,x
CCOC(=O)C1CCN(C2=C(NS(=O)(=O)c3ccc(Cl)cc3)C(=O)c3ccccc3C2=O)CC1,x,-7,-63,0,67*,0
O=c1cc(-c2ccccc2)oc2ccc(Cl)cc12,x,x,-22,2,0,-5
CCC(=O)Nc1ccc2c(c1)OC[C@@H](C)N(C(=O)C1CC1)C[C@@H](C)[C@H](OC)CN(C)C2=O,-1,x,9[16.7 µM],-1,x,-2
CCOc1cc(/C=N\NC(=O)c2c(C)nc3ccccn23)ccc1O,5,89*,2,1,2,3
CO[C@H]1CN(C)C(=O)c2ccc(NC(=O)NC(C)C)cc2OC[C@H](C)N(CC2CC2)C[C@H]1C,x,x,6[16.7 µM],2,x,x
Nc1c(C(=O)CCC(=O)O)oc2ccc(Cl)cc12,-4,7,-20,-2,x,5
COc1ccc(S(=O)(=O)N(C)C[C@@H]2Oc3c(NC(=O)c4ccc(-c5nccs5)cc4)cccc3C(=O)N([C@H](C)CO)C[C@@H]2C)cc1,1,x,-16[16.7 µM],2,x,1
Cc1ccc(S(=O)(=O)c2nc(-c3ccccc3Cl)oc2N(C)C)cc1,-42,x,56*,0,17,-1
COc1ccccc1CNC(=O)CC1C(=O)NCCN1C1Cc2ccccc2C1 (stereo unspecified),3,-26,8,-1,7,13
CN1CCN(C(=O)C[C@H]2C[C@@H]3c4cc(NS(C)(=O)=O)ccc4O[C@@H]3[C@H](CO)O2)CC1,1,x,64*[16.7 µM],1,x,2
CN1C(=O)c2cc(NC(=O)C3CC3)ccc2OC[C@@H]2O[C@@H](CC(=O)NCCc3ccncc3)CC[C@H]21,4,x,-23[16.7 µM],-2,x,1
CCOCC(=O)Nc1c(C(=O)N2CCN(c3ncccn3)CC2)oc2ccccc12,0,-1,-2,0,7,6
C#CCn1c(S(=O)(=O)Cc2ccccc2Cl)nc(-c2ccccc2)c1-c1ccccc1,-2,-30,79*,x,-1,x
CC(=O)N1CCN=C1SCc1ccc(Cl)cc1,6,98*,-34,4,x,2
COc1ccc2c3c(n(C)c2c1)[C@@H](CO)N(C(C)=O)CC31CCN(Cc2ccccc2OC)CC1,x,x,x,-1,x,-2
Cc1cccc(C)c1NC(=O)C1(C)CN(S(C)(=O)=O)CC(=O)N1CCc1ccccc1F (stereo unspecified),x,x,57*,-3,x,-1
O=C(c1nc[nH]c1C(=O)N1CCN(c2ccccc2)CC1)N1CCN(c2ccccc2)CC1,3,93*,-5,1,x,-6
C[C@@H]1CN([C@@H](C)CO)C(=O)c2cc(C3=CCCC3)cnc2O[C@@H]1CN(C)C,0,x,8[16.7 µM],1,x,-1
COc1ccc(CN(C)C[C@@H]2Oc3c(NC(=O)c4cnccn4)cccc3C(=O)N([C@H](C)CO)C[C@H]2C)cc1,1,x,x,0,x,1
CCC(=O)N1CCCCN2[C@H](CO)[C@@H](c3ccc(C#Cc4ccccc4F)cc3)[C@@H]2C1,22,x,x,4,x,-3
